High-throughput results (PubChem)
MBD2 inh – inhibitors of human MBD2 binding to methylated oligonucleotide; Q9UBB5; TR-FRET; inhibition, % at 4.4 µM; 0.31% of 370,000 active; AID 686964; in the data active = inhibition above about 13%
UHRF1 MBD2 ctr – UHRF1 methyl-DNA binding inhibition. AID 687016. inhibition, % at 4.4 µM. Q96T88. UHRF1 binding to methylated oligo, TR-FRET. 0.75% of 370,000 active; in the data active = inhibition above about 21%;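 note: UHRF1 SRA domain binding a hemimethylated CpG hairpin DNA probe; 0% = median of test compound wells and 100% = reference inhibitor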
Target sequence (Q96T88 whole entry, looked up, the tested form may be a part): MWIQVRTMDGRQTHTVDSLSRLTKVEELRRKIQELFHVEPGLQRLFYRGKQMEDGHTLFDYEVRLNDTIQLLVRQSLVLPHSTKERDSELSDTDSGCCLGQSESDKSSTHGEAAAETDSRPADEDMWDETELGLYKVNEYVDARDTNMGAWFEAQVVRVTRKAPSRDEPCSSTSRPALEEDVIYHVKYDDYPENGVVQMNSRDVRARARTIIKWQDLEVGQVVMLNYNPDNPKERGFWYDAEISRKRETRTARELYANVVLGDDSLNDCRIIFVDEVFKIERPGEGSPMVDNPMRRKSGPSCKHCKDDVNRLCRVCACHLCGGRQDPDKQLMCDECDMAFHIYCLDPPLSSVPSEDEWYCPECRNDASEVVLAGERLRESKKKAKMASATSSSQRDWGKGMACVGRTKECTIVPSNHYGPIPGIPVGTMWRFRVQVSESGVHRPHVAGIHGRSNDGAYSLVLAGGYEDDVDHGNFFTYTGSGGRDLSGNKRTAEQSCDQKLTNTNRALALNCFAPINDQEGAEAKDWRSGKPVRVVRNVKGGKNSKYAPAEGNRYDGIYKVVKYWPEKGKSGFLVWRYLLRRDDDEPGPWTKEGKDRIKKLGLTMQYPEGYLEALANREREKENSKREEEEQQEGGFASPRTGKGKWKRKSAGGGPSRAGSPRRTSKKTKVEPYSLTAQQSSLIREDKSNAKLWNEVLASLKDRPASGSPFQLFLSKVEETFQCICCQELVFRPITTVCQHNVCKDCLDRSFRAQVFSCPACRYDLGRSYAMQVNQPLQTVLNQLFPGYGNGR
UBC13 polyUb – blocks human UBC13 polyubiquitin chain formation. 0.47% of 330,000 active. TR-FRET. inhibition, % at 20 µM; in the data active = inhibition above about 45%, passing the limit was not always enough
Neddyl block – inhibitors of human cullin neddylation | TR-FRET cullin neddylation, biochemical | 0.58% of 360,000 active | calls only at 25 µM | P61081+Q13564; in the data active = inhibition above about 36%
An asterisk follows results filed as active; i = inactive; nt = not tested or not shown; + = active, no number; ! = not confirmed by another sample. An excerpt weighted towards active compounds, which were near 1.8% of everything screened.

SMILES	MBD2 inh	UHRF1 MBD2 ctr	UBC13 polyUb	Neddyl block
CC(CN1CCCCC1)C(=O)NN (centres undefined)	4	21*	-13	i
CCOC(=O)c1c(C)n(C)c2ccc(OCC(O)CNC(CC)CO)cc12 (centres undefined)	2	7	10	i
CCCCN(C)C(=O)c1cc2cc3ccc(OC)cc3nc2s1	-1	-3	7	+
CSc1ncccc1C(=O)OCC(=O)NC(C)(C)C	6	-1	8	i
C#CCOCCOCCOCCNc1nc(N2CCN(C(=O)C([C@@H](C)O)n3cc([C@@H](N)CCCCN)nn3)CC2)nc(N2CCN(C(=O)[C@H](CCCCN)n3cc([C@@H](N)[C@H](C)CC)nn3)CC2)n1 (some centres undefined)	2	10	104*	i
Cc1[nH]n(S(=O)(=O)c2ccccc2)c(=O)c1N=Nc1cccc(Cl)c1	5	34*	-15	i
COc1ccccc1NC(=O)N(CCCN1CCOCC1)Cc1cc2cc3c(cc2[nH]c1=O)OCO3	0	1	4	i
O=C(CSc1cccc2cccnc12)N1CCCC1	-8	-20	-2	nt
CN1CCN(c2ccc(Cl)cc2NC(=O)CN2C(=O)NC(C)(c3ccccc3)C2=O)CC1 (centres undefined)	0	-4	12	i
C[N+](C)(CCOc1ccccc1)Cc1ccccc1	3	8	nt	i
CCO[C@@H]1OC(C(=O)NCc2ccccc2)=C[C@H](c2coc3ccccc3c2=O)[C@H]1CCCO	-2	0	20	i
O=C1c2cccc(O)c2C(=O)c2c(O)cccc21	nt	nt	-60	nt
O=C(COc1ccc(Cl)cc1)OCc1ccc(Cl)cc1	3	40*	nt	i
COc1ccc(S(=O)(=O)N2CCOCC2)cc1NC(=O)Cc1c(Cl)cccc1Cl	-3	-2	-10	i
COc1ccc(-c2nc(C#N)c(NC(C)c3ccccc3)o2)cc1OC (centres undefined)	-4	1	8	nt
CSCC[C@H](NC(=O)C1CCC(CNC(=O)[C@@H]2CCCN2C(=O)OC(C)(C)C)CC1)C(=O)O (some centres undefined)	3	40*	2	i
O=C(CCNC(=O)c1ccccc1Cl)NNC(=O)c1ccccc1O	3	34*	11	i
COCCNC(=O)COC(=O)c1cccnc1SC	-1	27*	-9	i
CC(C(=O)O)c1cccc(C(=O)c2ccccc2)c1 (centres undefined)	0	-1	3	i
CCCCSc1nc(C(=O)O)cc(=O)[nH]1	4	0	10	i
C[C@@H]1O[C@@H](Oc2c(-c3ccc(O)c(O)c3)oc3cc(O)cc(O)c3c2=O)[C@H](O)[C@H](O)[C@H]1O	0	4	20	i
CCCN(C(=O)c1ccco1)c1nnc(-c2ccncc2)s1	1	-2	-3	i
O=C1CCCC(O)=C1N=Nc1cccc(C(=O)O)c1	1	21*	-4	i
Cc1ccc(Nc2nc(=O)c3cc([N+](=O)[O-])ccc3s2)cc1	-3	8	-1	i
Cc1ccc(CN2CCC[C@]3(N[C@H](c4ccccc4)[C@@H]4C(=O)N(Cc5ccccc5)C(=O)[C@@H]43)C2=O)cc1	1	-1	nt	i
SMILES	MBD2 inh	UHRF1 MBD2 ctr	UBC13 polyUb	Neddyl block
Cc1cc(=O)c2c(o1)C(=O)c1occc1C2=O	11	40*	nt	i
O=C(Nc1cccc(O)c1)C(=O)Nc1ccccn1	0	68*	-12	i
CC12CCC(C(=O)N(CC(O)CN3CCN(Cc4ccccc4)CC3)C1=O)C2(C)C (centres undefined)	9	24*	4	i
CCCNC(=O)C1(C)CCN1C(=O)c1ccc(C(C)(C)C)cc1 (centres undefined)	-5	-1	nt	i
COc1cccc(-c2c(-c3cc(OC)cc(OC)c3)n(C)c3ccc(Br)cc23)c1	-2	1	27	i
O=C(Cn1c(=O)n(Cc2ccco2)c(=O)c2c3c(sc21)CCCC3)Nc1ccccc1	5	3	-3	i
CCO[C@@H]1OC(C(=O)NCc2ccccc2)=C[C@H](c2ccccc2)[C@H]1CCCO	-3	0	10	i
C/C(=N\NC(=O)c1sccc1-n1cccc1)c1cccs1	2	41*	-2	i
O=C(CN1CCOCC1)Nc1scc2c1c(=O)oc1ccccc12	-7	-1	9	i
COc1ccc(Cc2c(-c3ccc(OC)c(OC)c3)nc3ccc(C)cn23)c(C)c1	7	24*	nt	i
COC(=O)[C@]12C[C@H](CC(=O)NCc3ccc(OC)c(OC)c3)C(=O)N(Cc3ccc(Cl)cc3Cl)C1=C[C@H](C1CCCC1)O[C@@H]2C	3	0	nt	nt
O=C(Nc1cccc(Cl)c1N1CCOCC1)c1ccco1	2	6	2	i
COc1cc2ccccc2cc1C(=O)OCC(=O)N(C)c1c(N)n(Cc2ccccc2)c(=O)[nH]c1=O	4	1	17	+
COCCNCC(O)CON=C1c2ccccc2-c2ccccc21 (centres undefined)	-1	-9	-11	i
CC(OC(=O)c1nn(C)c(=O)c2ccccc12)C(=O)NC1CCCCC1C (centres undefined)	-1	26*	3	i
CCOC(=O)c1ccc(CC(=O)c2ccc(O)c(O)c2O)o1	4	24*	-1	i
O=c1c2ccccc2oc2ccc(C#CC3(O)CCCCC3)cc12	2	1	16	i
CCN1/C(=C/c2ccc3cc(C)ccc3[n+]2C)Sc2ccc3sccc3c21	5	41*	nt	i
CCC(C)(C)NC(=O)Nc1cc(Cl)ccc1OC	-5	0	-2	i
N=C1S/C(=C\c2ccc(-c3ccccc3C(=O)O)o2)C(=O)N1c1ccc2c(c1)OCO2	7	23*	nt	i
CCc1cc2c(=O)c(-c3ccc(F)cc3)c(C)oc2cc1OCC(=O)O	-3	0	-7	i
CCN(CC)c1ccc(N=Cc2ccc([N+](=O)[O-])o2)cc1	10	25*	-129	i
COc1ccccc1OCC(=O)NC1CCCc2ccccc21 (centres undefined)	3	1	0	i
Cc1ccc(Cc2c(-c3cccc(Br)c3)nc3ccc(C)cn23)cc1	9	20	nt	nt
COc1cc2c(cc1OC)C(CSc1ccccc1C(=O)O)=NC(C)(C)C2	-5	1	1	+
SMILES	MBD2 inh	UHRF1 MBD2 ctr	UBC13 polyUb	Neddyl block
CCC(C)/C(C)=N/Nc1ccc(S(N)(=O)=O)cc1[N+](=O)[O-] (centres undefined)	-7	-5	-55	i
CCOC(=O)C1=C(C)NC(C)=C(C(=O)OC)C1c1cccc(Cl)c1Cl (centres undefined)	0	-2	32	nt
Nc1c(Cl)c(Cl)nc(C(=O)N/N=C/c2ccco2)c1Cl	2	-3	5	i
Cc1ccn2c(Cc3ccccc3)c(-c3ccc(F)cc3)nc2c1	8	21*	nt	i
CN(Cc1ccco1)S(=O)(=O)c1cc(F)ccc1CN1C(=O)c2cccnc2C1=O	9	24*	-2	i
CCNC(=S)Nc1ccc(C)c(Cl)c1	1	25*	-3	i
Cc1ccc(NC(=O)CSc2nnc(Cn3cnc4ccccc43)o2)cc1	0	21*	-17	i
O=c1oc2ccccc2c(NCc2ccccc2)c1[N+](=O)[O-]	0	6	-7	i
CCCCCNCC(=O)Nc1cc(C(F)(F)F)ccc1OCCOC	-10	48*	1	i
